Assay results taken from article PMC7155171, “Probing the Open Global Health Chemical Diversity Library for Multistage-Active Starting Points for Next-Generation Antimalarials” (ACS Infectious Diseases, 2020).
Like-named read-outs stand apart in the source and are kept apart here. The full ranking holds about 68,000 compounds; the median of “% viability” is about 1.1, and the lowest 2% start at about 0.96. For the sample, the lowest values were picked, then their nearest neighbours and some compounds at random. The numbers are fractions of the control, whatever unit the source prints.

Test system: P. falciparum (NF54) stage V gametocytes
Parameters: Mature stage V gametocyte viability, MitoTracker Red CMXRos high-content imaging
Conditions: primary screen, n=2, fraction of DMSO control, 72 h, 2 µM, inhibitor

| SMILES | % viability | % viability (Stg V Gam primary screen: Inhibition % (2uM) (n=2)) |
| --- | --- | --- |
| COc1cc2c(cc1-c1nc3c[nH]n(C(C)C4CC4)c-3n1)OCO2 (stereo not drawn) [DDD01244142] | 1.215% |  |
| COc1cccc(Cn2nc(C)c3c(NC(=O)C(C)OC)[nH]nc32)c1 (stereo not drawn) [DDD01063202] | 1.059% |  |
| COc1ccc(-c2c(C)nn3c(N)c(C#N)nnc23)cc1 [DDD01035158] | 1.096% |  |
| CCc1nn2c(N)c(C#N)nnc2c1-c1ccc(OC)cc1 [DDD01035159] | 1.1% |  |
| CN(CCCc1ccccc1)C(=O)CCC1=NC(=C2N=CN=N2)NO1 [DDD01062165] | 0.9845% |  |
| CCc1c(C)nn2c(=O)cc(C3CCN(C(=O)c4cnn(C)c4)C3)[nH]c12 (stereo not drawn) [DDD01056908] | 1.149% |  |
| CCc1ccc(NC(=O)Nc2c(O)c3ccccc3oc2=O)cc1 [DDD01037337] | 1.219% |  |
| CCc1c(C)[nH]c2cc(C3CCN(Cc4ccc(F)cc4)C3)nn2c1=O (stereo not drawn) [DDD01060568] | 1.103% |  |
| CCc1nc(CN(C)C2CCN(CCn3cc(C#N)cn3)C2)no1 (stereo not drawn) [DDD01304196] | 1.045% |  |
| Cc1[nH]n(C2CCCCC2)c2nc(C(C)(C)CN3CCOCC3)nc1-2 [DDD01254749] | 1.099% |  |
| COCC(=O)N1Cc2[nH]c3c(C)c(-c4cccs4)nn3c(=O)c2C1 [DDD01056747] | 0.9901% |  |
| COc1cc(F)ccc1-c1nc2c(C3CC3)[nH]n(C)c-2n1 [DDD01248843] | 1.111% |  |
| Cc1cc(=O)n2nc(C3CCN(C(=O)c4ccccn4)CC3)cc2[nH]1 [DDD01057174] | 1.036% |  |
| CCC(=O)Nc1[nH]nc2c1c(C)nn2Cc1cccc(OC)c1 [DDD01063148] | 1.182% |  |
| Cc1[nH]n(C2CCS(=O)(=O)C2)c(=O)c1Cc1ccccc1Cl (stereo not drawn) [DDD01026964] | 1.154% |  |
| Cc1[nH]n(-c2ccc(F)cc2)c2nnc(N)c1-2 [DDD01065623] | 1.104% |  |
| COCCCC(=O)N1CC(=O)Nc2cc(Br)ccc21 [DDD01075689] | 1.221% |  |
| Cc1[nH]c2cc(C3CCN(Cc4ccccc4F)C3)nn2c(=O)c1C (stereo not drawn) [DDD01060615] | 0.9944% |  |
| Cc1ccc(CN2CCc3c([nH]c4cc(C5CC5)nn4c3=O)C2)s1 [DDD01058491] | 1.123% |  |
| CCc1c(C)[nH]c2cc(C3CCN(Cc4cccnc4)C3)nn2c1=O (stereo not drawn) [DDD01060570] | 1.145% |  |
| Cc1nsc(N2CCCN(CC(=O)N(C)C3CC3)CC2)n1 [DDD01066804] | 1.153% |  |
| COc1cc2c(cc1-c1nc3c[nH]n(C(C)C)c-3n1)OCO2 [DDD01249461] | 1.226% |  |
| Cc1nc(N2CCCC2)ncc1-c1cc(=O)n2ncnc2[nH]1 [DDD01038581] | 1.014% |  |
| Cc1[nH]n(C2CCS(=O)(=O)C2)c(=O)c1Cc1ccccc1 (stereo not drawn) [DDD01026976] | 1.15% |  |
| Cn1cc(C(=O)N2CCCC(c3cc(=O)n(C)[nH]3)C2)cn1 (stereo not drawn) [DDD01060486] | 1.105% |  |
| Cc1[nH]n(Cc2ccc(F)cc2)c2nnc(N)c1-2 [DDD01012470] | 1.161% |  |

| SMILES | % viability | % viability (Stg V Gam primary screen: Inhibition % (2uM) (n=2)) |
| --- | --- | --- |
| Cc1[nH]c2cc(C3CCN(Cc4cccc(F)c4F)C3)nn2c(=O)c1C (stereo not drawn) [DDD01270135] | 0.8996% |  |
| Cc1[nH]n(C2CCS(=O)(=O)C2)c(=O)c1Cc1ccc(Br)cc1 (stereo not drawn) [DDD01026979] | 1.197% |  |
| CCc1c(C)[nH]c2cc(C3CCN(CCc4ccccc4)C3)nn2c1=O (stereo not drawn) [DDD01060567] | 1.041% |  |
| CCn1[nH]cc2nc(-c3ccc(OC)c(COC)c3)nc1-2 [DDD01253750] | 1.204% |  |
| Cc1ncc(CN2CCc3c([nH]c4cc(C5CC5)nn4c3=O)C2)n1C [DDD01058398] | 1.038% |  |
| CCn1[nH]cc2nc(-c3cc(OC)c(OC)cc3OC)nc1-2 [DDD01254934] | 1.131% |  |
| Cc1ccc(S(=O)(=O)Cc2noc([C@@H]3C[C@@H](O)CN3C(C)C)n2)cc1 [DDD01025534] | 1.063% |  |
| CCn1[nH]cc2nc(-c3cc4c(cc3OC)OCO4)nc1-2 [DDD01244413] | 1.126% |  |
| CC(NC(=O)CCC1=NC(=C2N=CN=N2)NO1)c1ccc(F)cc1F (stereo not drawn) [DDD01068293] | 1.218% |  |
| COc1cccc(F)c1-c1nc2c(C3CC3)[nH]n(C)c-2n1 [DDD01246655] | 1.144% |  |
| CCc1c(C)[nH]c2cc(C3CCN(Cc4ccccc4F)C3)nn2c1=O (stereo not drawn) [DDD01270117] | 0.9474% |  |
| Cc1[nH]n(-c2ccccc2)c2nc(C(C)(C)CN3CCN(C)CC3)nc1-2 [DDD01252143] | 1.131% |  |
| COc1cc2c(cc1-c1nc3c[nH]n(C)c-3n1)OCO2 [DDD01248770] | 1.141% |  |
| Cn1nc(C2CCC2)c(-c2ccc3c(c2)OCO3)c1N [DDD01074643] | 1.107% |  |
| Cc1nc(O)cc(CCNC(=O)CC[C@@H]2CCCN3CCCC[C@H]23)n1 [DDD01256003] | 1.201% |  |
| Cc1ncc(CN2CCc3[nH]c4cc(C(C)(C)C)nn4c(=O)c3C2)n1C [DDD01058400] | 1.122% |  |
| CCc1c(C)[nH]c2cc(C3CCN(Cc4cccc(F)c4)C3)nn2c1=O (stereo not drawn) [DDD01060569] | 1.163% |  |
| CCc1nn(C)c(N)c1-c1ccc2c(c1)OCO2 [DDD01074639] | 1.278% |  |
| COc1cccc(CN(C)CC2=Nc3ccccc3S(=O)(=O)N2)c1 [DDD01073248] |  | 1.218% |
| CCc1cc(=O)n2nc(C3CCN(C(=O)c4cccnc4)CC3)cc2[nH]1 [DDD01057176] | 1.192% |  |
| CCc1c(C)nn2c(=O)cc(C3CCN(C(=O)c4ccccn4)C3)[nH]c12 (stereo not drawn) [DDD01056906] | 1.115% |  |
| Cc1[nH]n(C2CCCC2)c2nc(C(C)(C)CN3CCN(C)CC3)nc1-2 [DDD01248613] | 1.14% |  |
| Cc1nnsc1C(=O)N1CCCCC1c1cc2[nH]c(C)c(C)c(=O)n2n1 (stereo not drawn) [DDD01059036] | 1.123% |  |
| CCCc1nn(C)c(N)c1-c1ccc2c(c1)OCO2 [DDD01074641] | 1.2104% |  |
| Cc1ncsc1C(=O)N1CCCCC1c1cc2[nH]c(C)c(C)c(=O)n2n1 (stereo not drawn) [DDD01059037] | 1.19% |  |
